# Source: PubChem BioAssay (EPA / NIEHS)
# Activity calls are given as the source filed them. How the source made its calls: active means hit-call score of the fitted dose curve at least 0.9, where 1 is the maximum; inactive means score below 0.9.
# What was measured:
# [1] = read-out: Tumor necrosis factor receptor superfamily member 6 (Homo sapiens) (UniProt P25445); assay: LTEA_HepaRG_FAS: Life Technologies and Expression Analysis (LTEA) Assay for Fas cell surface death receptor (FAS) using HepaRG (AID 2283447); conditions: mRNA level, 48 h; actives raise or lower the signal
# Procedure, shortened: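 Differentiated human HepaRG cells, pre-cultured 48 h, were exposed in duplicate for 48 h to 8-point half-log concentrations (top 100 uM, 0.5% DMSO) in serum-free induction medium; FAS mRNA measured by qRT-PCR, normalized to ACTB/GAPDH/POLR2A, bidirectional fit versus DMSO.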
# [2] = read-out: Fatty acid synthase (Homo sapiens) (UniProt P49327); assay: LTEA_HepaRG_FASN: Life Technologies and Expression Analysis (LTEA) Assay for Fatty Acid Synthase (FASN) using HepaRG (AID 2283448); conditions: mRNA level, 48 h; actives raise or lower the signal
# Procedure, shortened: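 HepaRG, 48 h exposure, 8-pt half-log series top 100 uM, 0.5% DMSO vehicle, duplicates. Readout: FASN transcript by Fluidigm qRT-PCR; housekeeping-normalized; bidirectional curve fit vs DMSO baseline.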
# [3] = read-out: Cyclin D2 (CCND2), CCND2 (gene 894); assay: LTEA_HepaRG_CCND2: Life Technologies and Expression Analysis (LTEA) Assay for Cyclin D2 (CCND2) using HepaRG (AID 2283449); conditions: mRNA level, 48 h; actives raise or lower the signal;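 further: CCND2 transcript measured by TaqMan qRT-PCR and normalised to three housekeeping genes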
# Procedure, shortened: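 In this HepaRG study, an eight-point concentration series (max 100 uM, 0.5% DMSO) is applied for 48 h. CCND2 mRNA change is derived by qRT-PCR normalised to ACTB, GAPDH and POLR2A.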
# [4] = read-out: Cyclin Dependent Kinase Inhibitor 1A (CDKN1A), CDKN1A (gene 1026); assay: LTEA_HepaRG_CDKN1A: Life Technologies and Expression Analysis (LTEA) Assay for Cyclin Dependent Kinase Inhibitor 1A (CDKN1A) using HepaRG (AID 2283450); conditions: mRNA level, 48 h; actives raise or lower the signal
# Procedure, shortened: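 Read-out is CDKN1A mRNA by TaqMan qRT-PCR, normalized to three housekeeping genes and fitted in both directions against the DMSO baseline. Human HepaRG cells were treated 48 h with test chemicals up to 100 uM in half-log steps, 0.5% DMSO.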
# [5] = read-out: Cyclin D1 (CCND1), CCND1 (gene 595); assay: LTEA_HepaRG_CCND1: Life Technologies and Expression Analysis (LTEA) Assay for Cyclin D1 (CCND1) using HepaRG (AID 2283451); conditions: mRNA level, 48 h; actives raise or lower the signal
# Procedure, shortened: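 HepaRG plated 48 h, medium switched to serum-free induction medium, chemicals added in duplicate (top 100 uM, half-log steps, 0.5% DMSO) for 48 h, cells lysed, RNA measured by TaqMan qRT-PCR.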
# [6] = read-out: catalase (CAT), CAT (gene 847); assay: LTEA_HepaRG_CAT: Life Technologies and Expression Analysis (LTEA) Assay for catalase (CAT) using HepaRG (AID 2283452); conditions: mRNA level, 48 h; actives raise or lower the signal
# Procedure, shortened: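 Differentiated HepaRG cells in serum-free induction medium were dosed 48 h in duplicate, eight half-log concentrations from 100 uM in 0.5% DMSO. Transcript measured by TaqMan qRT-PCR, normalised to ACTB/GAPDH/POLR2A, fitted bidirectionally against DMSO.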
# [7] = read-out: flavin-containing dimethylaniline monooxygenases 3 (FMO3), FMO3 (gene 2328); assay: LTEA_HepaRG_FMO3: Life Technologies and Expression Analysis (LTEA) Assay for flavin-containing dimethylaniline monooxygenases 3 (FMO3) using HepaRG (AID 2283453); conditions: mRNA level, 48 h; actives raise or lower the signal
# Procedure, shortened: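 Eight-point concentration-response in serum-free HepaRG cultures (top 100 uM, 0.5% DMSO, 48 h). Read-out: FMO3 mRNA level normalized to three endogenous control genes, fitted bidirectionally versus vehicle.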
# [8] = read-out: Cytochrome P450 (CYP1A1), CYP1A1 (gene 1543); assay: LTEA_HepaRG_CYP1A1: Life Technologies and Expression Analysis (LTEA) Assay for Cytochrome P450 (CYP1A1) using HepaRG (AID 2283454); conditions: mRNA level, 48 h; actives raise or lower the signal
# Procedure, shortened: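 HepaRG, 48 h post-plating switched to serum-free induction medium; 8-pt conc-response (top 100 uM, half-log, 0.5% DMSO), duplicates, 48 h. Lysis in RLT, TaqMan qRT-PCR for CYP1A1; gain or loss vs DMSO.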
# [9] = read-out: CFLAR gene, CFLAR (gene 8837); assay: LTEA_HepaRG_CFLAR: Life Technologies and Expression Analysis (LTEA) Assay for CFLAR gene using HepaRG (AID 2283455); conditions: mRNA level, 48 h; actives raise or lower the signal
# Procedure, shortened: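 Gain- or loss-of-signal changes in CFLAR transcript were fitted bidirectionally relative to 0.5% DMSO. Cells (HepaRG, duplicate wells) were dosed for 48 h across eight half-log concentrations topping at 100 uM; quantitation by TaqMan qRT-PCR.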
# [10] = read-out: Forkhead box O1 (FOXO1), FOXO1 (gene 2308); assay: LTEA_HepaRG_FOXO1: Life Technologies and Expression Analysis (LTEA) Assay for Forkhead box O1 (FOXO1) using HepaRG (AID 2283456); conditions: mRNA level, 48 h; actives raise or lower the signal
# Procedure, shortened: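 Using one lot of HepaRG hepatic cells kept in 0.5% DMSO, the team applied test chemicals in duplicate, half-log dilutions from 100 uM, for 48 h. Expression, normalised to ACTB/GAPDH/POLR2A, was compared with vehicle in either direction.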
# [11] = read-out: growth arrest and DNA damage 45 (GADD45A), GADD45A (gene 1647); assay: LTEA_HepaRG_GADD45A: Life Technologies and Expression Analysis (LTEA) Assay for growth arrest and DNA damage 45 (GADD45A) using HepaRG (AID 2283458); conditions: mRNA level, 48 h; actives raise or lower the signal
# Procedure, shortened: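 HepaRG, 48 h exposure, 8 conc. (top 100 uM, half-log steps), 0.5% DMSO vehicle, duplicates. Read-out: qRT-PCR mRNA level, housekeeping-normalized (ACTB/GAPDH/POLR2A). Curves fit bidirectionally vs DMSO baseline.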
# [12] = read-out: Forkhead box O3 (FOXO3), FOXO3 (gene 2309); assay: LTEA_HepaRG_FOXO3: Life Technologies and Expression Analysis (LTEA) Assay for Forkhead box O3 (FOXO3) using HepaRG (AID 2283459); conditions: mRNA level, 48 h; actives raise or lower the signal
# Procedure, shortened: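 Gene-expression endpoint: FOXO3 transcript level by qRT-PCR in HepaRG cultures treated 48 h with chemicals up to 100 uM (half-log, 0.5% DMSO vehicle).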
# [13] = read-out: ABC Transporter (ABCB1), ABCB1 (gene 5243); assay: LTEA_HepaRG_ABCB1: Life Technologies and Expression Analysis (LTEA) Assay for ABC Transporter (ABCB1) using HepaRG (AID 2283460); conditions: mRNA level, 48 h; actives raise or lower the signal
# Procedure, shortened: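 Human liver HepaRG line treated 48 h with up to 100 uM compound (eight half-log points, 0.5% DMSO); ABCB1 mRNA change fitted bidirectionally against DMSO controls.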
# [14] = read-out: ABC Transporter (ABCC3), ABCC3 (gene 8714); assay: LTEA_HepaRG_ABCC3: Life Technologies and Expression Analysis (LTEA) Assay for ABC Transporter (ABCC3) using HepaRG (AID 2283462); conditions: mRNA level, 48 h; actives raise or lower the signal
# Procedure, shortened: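 Human HepaRG, 48 h dosing, 8-pt half-log series from 100 uM, 0.5% DMSO vehicle, duplicates. ABCC3 mRNA by TaqMan qRT-PCR, housekeeping-normalized; bidirectional curve fit vs DMSO.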
# [15] = read-out: ABC Transporter (ABCB11), ABCB11 (gene 8647); assay: LTEA_HepaRG_ABCB11: Life Technologies and Expression Analysis (LTEA) Assay for ABC Transporter (ABCB11) using HepaRG (AID 2283463); conditions: mRNA level, 48 h; actives raise or lower the signal
# Procedure, shortened: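 Using HepaRG cultures held in 0.5% DMSO, chemicals were tested at half-log dilutions from 100 uM for 48 h. Induction or suppression of ABCB11 mRNA, normalized to ACTB, GAPDH and POLR2A, was fitted bidirectionally against vehicle.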
# [16] = read-out: ABC Transporter (ABCC2), ABCC2 (gene 1244); assay: LTEA_HepaRG_ABCC2: Life Technologies and Expression Analysis (LTEA) Assay for ABC Transporter (ABCC2) using HepaRG (AID 2283464); conditions: mRNA level, 48 h; actives raise or lower the signal
# Procedure, shortened: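 HepaRG, 48 h post-plating; serum-free induction medium; cpd 8-pt, 100 uM top, half-log, 0.5% DMSO, duplicate, 48 h. Readout: ABCC2 mRNA by qRT-PCR, norm. ACTB/GAPDH/POLR2A. Bidirectional fit vs DMSO baseline.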
# [17] = read-out: Broad substrate specificity ATP-binding cassette transporter ABCG2 (Homo sapiens) (UniProt Q9UNQ0); assay: LTEA_HepaRG_ABCG2: Life Technologies and Expression Analysis (LTEA) Assay for ABC Transporter (ABCG2) using HepaRG (AID 2283465); conditions: mRNA level, 48 h; actives raise or lower the signal
# Procedure, shortened: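 Gene expression of ABCG2 in HepaRG liver cells is quantified by qRT-PCR following 48 h exposure across an eight-point series topping at 100 uM. Values come from bidirectional fitting relative to DMSO vehicle.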
# [18] = read-out: growth arrest and DNA damage 45 (GADD45B), GADD45B (gene 4616); assay: LTEA_HepaRG_GADD45B: Life Technologies and Expression Analysis (LTEA) Assay for growth arrest and DNA damage 45 (GADD45B) using HepaRG (AID 2283461); conditions: mRNA level, 48 h; actives raise or lower the signal
# Procedure, shortened: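 HepaRG, ~100,000 cells/well, 48 h plating; serum-free induction medium; cpd 100 uM top, half-log x8, 0.5% DMSO, duplicate, 48 h; lysis in RLT, RNA isolation, qRT-PCR; norm ACTB/GAPDH/POLR2A; bidirectional fit vs DMSO.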
# [19] = read-out: ATP-citrate lyase (ACLY), ACLY (gene 47); assay: LTEA_HepaRG_ACLY: Life Technologies and Expression Analysis (LTEA) Assay for ATP-citrate lyase (ACLY) using HepaRG (AID 2283466); conditions: mRNA level, 48 h; actives raise or lower the signal
# Procedure, shortened: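 ACLY expression changes in human HepaRG liver cells are quantified by qRT-PCR after 48 h exposure to test chemicals (maximum 100 uM, half-log steps). Values are fitted in both directions relative to 0.5% DMSO vehicle.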
# [20] = CEETOX_H295R_TESTO: CeeTox H295R High-throughput Steroidogenesis Assay for Testosterone (TESTO) (AID 2283457); conditions: actives raise or lower the signal
# Procedure, shortened: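 H295R, passage ≤10, 48 h dosing; media extracted with MTBE → HPLC-MS/MS for testosterone; 7-pt standard curve sets LLOQ/ULOQ; bidirectional fit vs DMSO; MTT viability same wells.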
# Sequence of Fatty acid synthase (Homo sapiens) (P49327 whole entry, looked up): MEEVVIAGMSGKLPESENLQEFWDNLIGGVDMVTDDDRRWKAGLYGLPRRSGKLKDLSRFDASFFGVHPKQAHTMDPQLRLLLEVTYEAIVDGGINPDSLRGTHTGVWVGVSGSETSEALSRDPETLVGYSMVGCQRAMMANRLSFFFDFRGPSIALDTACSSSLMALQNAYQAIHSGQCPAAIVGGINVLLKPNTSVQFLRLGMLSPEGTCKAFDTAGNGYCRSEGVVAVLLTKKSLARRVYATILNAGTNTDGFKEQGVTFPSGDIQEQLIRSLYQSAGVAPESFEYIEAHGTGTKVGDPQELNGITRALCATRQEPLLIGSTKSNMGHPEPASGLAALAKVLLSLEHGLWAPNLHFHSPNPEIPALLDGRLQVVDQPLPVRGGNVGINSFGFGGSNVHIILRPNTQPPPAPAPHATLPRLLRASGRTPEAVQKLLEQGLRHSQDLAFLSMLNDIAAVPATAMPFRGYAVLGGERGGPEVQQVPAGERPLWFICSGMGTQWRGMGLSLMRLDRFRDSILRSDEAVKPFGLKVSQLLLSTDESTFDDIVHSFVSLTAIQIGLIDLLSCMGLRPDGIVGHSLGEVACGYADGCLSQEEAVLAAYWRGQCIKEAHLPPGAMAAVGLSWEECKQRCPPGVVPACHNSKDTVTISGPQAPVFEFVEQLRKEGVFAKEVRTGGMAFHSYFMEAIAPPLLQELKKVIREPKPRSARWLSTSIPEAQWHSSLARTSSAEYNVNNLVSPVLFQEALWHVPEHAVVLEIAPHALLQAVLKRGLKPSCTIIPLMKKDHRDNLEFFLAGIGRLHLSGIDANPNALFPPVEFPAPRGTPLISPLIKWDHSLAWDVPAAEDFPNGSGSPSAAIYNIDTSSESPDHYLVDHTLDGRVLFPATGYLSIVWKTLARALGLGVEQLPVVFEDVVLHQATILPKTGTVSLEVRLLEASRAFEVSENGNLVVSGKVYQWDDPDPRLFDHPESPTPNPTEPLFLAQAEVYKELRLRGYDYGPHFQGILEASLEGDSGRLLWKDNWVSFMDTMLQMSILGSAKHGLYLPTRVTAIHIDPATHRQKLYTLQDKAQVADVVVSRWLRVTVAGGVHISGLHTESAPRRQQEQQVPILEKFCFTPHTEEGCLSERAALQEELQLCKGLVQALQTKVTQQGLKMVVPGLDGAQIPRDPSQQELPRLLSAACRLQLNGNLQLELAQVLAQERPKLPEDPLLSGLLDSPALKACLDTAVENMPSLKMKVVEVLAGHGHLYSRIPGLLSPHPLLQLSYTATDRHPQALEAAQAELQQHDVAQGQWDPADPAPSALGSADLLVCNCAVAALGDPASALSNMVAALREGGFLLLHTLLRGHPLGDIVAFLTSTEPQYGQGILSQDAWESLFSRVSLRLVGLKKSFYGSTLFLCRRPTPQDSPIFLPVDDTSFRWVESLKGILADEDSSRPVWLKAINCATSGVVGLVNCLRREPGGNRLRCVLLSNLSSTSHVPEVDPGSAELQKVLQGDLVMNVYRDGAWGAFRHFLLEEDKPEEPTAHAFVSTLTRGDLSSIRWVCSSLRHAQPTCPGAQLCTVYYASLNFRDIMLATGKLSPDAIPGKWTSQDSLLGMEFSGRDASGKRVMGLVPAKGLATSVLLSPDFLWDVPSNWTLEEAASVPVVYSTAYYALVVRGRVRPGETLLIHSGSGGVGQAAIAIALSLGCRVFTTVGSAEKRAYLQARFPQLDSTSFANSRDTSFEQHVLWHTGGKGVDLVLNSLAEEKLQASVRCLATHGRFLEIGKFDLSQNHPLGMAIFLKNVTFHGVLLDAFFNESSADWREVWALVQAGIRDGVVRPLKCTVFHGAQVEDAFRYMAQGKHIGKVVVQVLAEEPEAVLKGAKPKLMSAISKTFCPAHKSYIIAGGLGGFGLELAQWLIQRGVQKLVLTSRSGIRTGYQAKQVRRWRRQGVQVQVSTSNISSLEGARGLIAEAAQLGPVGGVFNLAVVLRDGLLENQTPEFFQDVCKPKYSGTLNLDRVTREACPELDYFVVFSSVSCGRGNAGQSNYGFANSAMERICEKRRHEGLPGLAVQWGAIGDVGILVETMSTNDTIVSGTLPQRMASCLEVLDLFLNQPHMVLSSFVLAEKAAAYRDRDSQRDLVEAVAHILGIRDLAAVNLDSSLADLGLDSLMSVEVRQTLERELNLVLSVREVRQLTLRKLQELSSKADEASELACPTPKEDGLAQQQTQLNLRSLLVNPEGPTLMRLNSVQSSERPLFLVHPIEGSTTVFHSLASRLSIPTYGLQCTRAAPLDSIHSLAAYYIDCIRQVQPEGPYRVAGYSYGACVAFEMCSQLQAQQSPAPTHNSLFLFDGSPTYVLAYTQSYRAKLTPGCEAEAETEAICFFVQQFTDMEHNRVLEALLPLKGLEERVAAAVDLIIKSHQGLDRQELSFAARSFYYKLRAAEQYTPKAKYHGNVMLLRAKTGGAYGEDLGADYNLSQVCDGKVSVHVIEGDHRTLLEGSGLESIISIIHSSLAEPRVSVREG
# Sequence of Broad substrate specificity ATP-binding cassette transporter ABCG2 (Homo sapiens) (Q9UNQ0 whole entry, looked up): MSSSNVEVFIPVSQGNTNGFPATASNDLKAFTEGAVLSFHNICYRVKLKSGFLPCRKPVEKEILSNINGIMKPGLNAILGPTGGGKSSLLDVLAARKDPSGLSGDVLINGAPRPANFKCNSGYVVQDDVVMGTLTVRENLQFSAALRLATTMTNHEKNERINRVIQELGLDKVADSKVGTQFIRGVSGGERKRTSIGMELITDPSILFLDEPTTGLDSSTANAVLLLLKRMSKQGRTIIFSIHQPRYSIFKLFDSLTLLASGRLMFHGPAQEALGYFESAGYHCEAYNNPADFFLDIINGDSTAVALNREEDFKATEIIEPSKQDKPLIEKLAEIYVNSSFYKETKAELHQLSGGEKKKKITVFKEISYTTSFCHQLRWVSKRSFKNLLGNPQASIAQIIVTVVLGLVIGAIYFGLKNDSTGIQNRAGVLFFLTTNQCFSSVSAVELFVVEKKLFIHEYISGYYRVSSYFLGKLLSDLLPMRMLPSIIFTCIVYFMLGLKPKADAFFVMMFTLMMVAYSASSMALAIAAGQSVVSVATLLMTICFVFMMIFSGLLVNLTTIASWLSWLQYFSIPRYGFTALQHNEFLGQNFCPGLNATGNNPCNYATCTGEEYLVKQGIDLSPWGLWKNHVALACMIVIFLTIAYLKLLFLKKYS
smiles,measurement,setting,value
CCc1cccc(C)c1N(C(=O)CCl)C(C)COC (configuration not stated),outcome,[1],inactive
same,outcome,[2],inactive
same,outcome,[3],inactive
same,outcome,[4],inactive
same,outcome,[5],inactive
same,outcome,[6],inactive
same,outcome,[7],inactive
same,AC50,[8],62.6 µM (active)
same,outcome,[9],inactive
same,outcome,[10],inactive
same,outcome,[11],inactive
same,outcome,[12],inactive
same,outcome,[13],inactive
same,outcome,[14],inactive
same,outcome,[15],inactive
same,outcome,[16],inactive
same,outcome,[17],inactive
CCCCOC(=O)c1ccccc1C(=O)O,outcome,[1],inactive
same,outcome,[2],inactive
same,outcome,[3],inactive
same,outcome,[4],inactive
same,outcome,[5],inactive
same,outcome,[6],inactive
same,outcome,[7],inactive
same,AC50,[8],36.1 µM (active)
same,outcome,[9],inactive
same,outcome,[10],inactive
same,outcome,[11],inactive
same,outcome,[12],inactive
same,outcome,[13],inactive
same,outcome,[18],inactive
same,outcome,[15],inactive
same,outcome,[16],inactive
same,outcome,[17],inactive
same,outcome,[19],inactive
C[N+]1(C)CCCCC1,outcome,[1],inactive
same,outcome,[2],inactive
same,outcome,[3],inactive
same,outcome,[4],inactive
same,outcome,[5],inactive
same,outcome,[6],inactive
same,outcome,[7],inactive
same,AC50,[8],50 µM (active)
same,outcome,[9],inactive
same,outcome,[10],inactive
same,outcome,[11],inactive
same,outcome,[12],inactive
same,outcome,[13],inactive
same,outcome,[18],inactive
same,outcome,[14],inactive
same,outcome,[15],inactive
same,outcome,[16],inactive
same,outcome,[17],inactive
same,outcome,[19],inactive
CCOC(=O)COc1cc(-c2nn(C)c(OC(F)F)c2Cl)c(F)cc1Cl,outcome,[1],inactive
same,outcome,[2],inactive
same,outcome,[3],inactive
same,outcome,[4],inactive
same,outcome,[5],inactive
same,outcome,[6],inactive
same,outcome,[7],inactive
same,AC50,[8],50 µM (active)
same,outcome,[9],inactive
same,outcome,[10],inactive
same,outcome,[20],inactive
same,outcome,[11],inactive
same,outcome,[12],inactive
same,AC50,[13],34.3 µM (active)
same,outcome,[18],inactive
same,outcome,[14],inactive
same,outcome,[15],inactive
same,AC50,[16],50 µM (active)
same,outcome,[17],inactive
same,outcome,[19],inactive
CCc1cccc(CC)c1N(COC)C(=O)CCl,outcome,[1],inactive
same,outcome,[2],inactive
same,outcome,[3],inactive
same,outcome,[4],inactive
same,outcome,[5],inactive
same,outcome,[6],inactive
same,outcome,[7],inactive
same,AC50,[8],50 µM (active)
same,outcome,[9],inactive
same,outcome,[10],inactive
same,outcome,[11],inactive
same,outcome,[12],inactive
same,outcome,[13],inactive
same,outcome,[18],inactive
same,outcome,[14],inactive
same,outcome,[15],inactive
same,outcome,[16],inactive
same,outcome,[17],inactive
same,outcome,[19],inactive
CCC(CC)Nc1c([N+](=O)[O-])cc(C)c(C)c1[N+](=O)[O-],outcome,[1],inactive
same,outcome,[2],inactive
same,outcome,[3],inactive
same,outcome,[4],inactive
same,outcome,[5],inactive
same,outcome,[6],inactive
same,outcome,[7],inactive
same,AC50,[8],29.8 µM (active)
same,outcome,[9],inactive
same,outcome,[10],inactive
same,outcome,[11],inactive
same,outcome,[12],inactive
same,outcome,[13],inactive
same,outcome,[18],inactive
same,outcome,[14],inactive
same,outcome,[15],inactive
same,outcome,[16],inactive
same,AC50,[17],60.6 µM (active)
same,AC50,[19],89.4 µM (active)
